Results reported in PubChem BioAssay (Tox21).
Values joined by “and” are separate entries in the source; they are usually repeats but may differ in a detail not shown here. Equal entries are not always repeated. Inconclusive results are not listed. Active and inactive are the calls of the source. Calls come from the whole dose curve; as a rule, active = well fitted curve in the direction sought with a large enough effect in the repeat runs; inconclusive = weak or mixed curves; inactive = no such curve, though single readings can be large; an effect the other way counts as inactive or inconclusive.

Key:
[1] = A CellTox Green Cytotoxicity Assay to monitor cytotoxicity in HEK293 cells - 40 hour (AID 1224871); note: nearly all actives have a fitted effect of over 45% in size; note: potency is the fitted concentration of half-maximal effect
Procedure, shortened: (§1)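 Fluorescence from a DNA-binding dye excluded by viable cells was measured repeatedly in the same HEK293 wells (600 cells/well) during continuous compound exposure at 37 C. Each assay gives one read point: 0, 8, 16, 24, 32 or 40 h.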

[2] = qHTS RealTime-Glo MT Cell Viability Assay in HEK293 cells - 16 hour (AID 1224872); note: nearly all actives have a fitted effect of over 50% in size; note: potency is the fitted concentration of half-maximal effect
Procedure, shortened: (§2)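 HEK293 cells were seeded at 600 cells/well together with NanoLuc luciferase and cell-permeant prosubstrate, preincubated 5 h at 37 C/5% CO2, then given compound in DMSO by pintool. Luminescence from viable-cell prosubstrate reduction was read repeatedly over 40 h.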

[3] = qHTS RealTime-Glo MT Cell Viability Assay in HEK293 cells - 40 hour (AID 1224874); conditions: RealTime-Glo luminescence; max response: hits give low values; note: nearly all actives have a fitted effect of over 50% in size; note: potency is the fitted concentration of half-maximal effect
Procedure, shortened: (§3)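 Luminescence, which tracks viable cell number through reduction of the prosubstrate to a NanoLuc substrate, was read over continuous 37 C culture. Cells (600/well) were premixed with reagent and rested 5 h before 23 nL of compound in DMSO was pinned.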

[4] = A CellTox Green Cytotoxicity Assay to monitor cytotoxicity in HEK293 cells - 24 hour (AID 1224875); note: nearly all actives have a fitted effect of over 45% in size; note: potency is the fitted concentration of half-maximal effect
Procedure, shortened: as §1

[5] = A CellTox Green Cytotoxicity Assay to monitor cytotoxicity in HepG2 cells - 16 hour (AID 1224876); note: nearly all actives have a fitted effect of over 45% in size; note: potency is the fitted concentration of half-maximal effect
Procedure, shortened: (§4)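 Real-time cytotoxicity: fluorescence of a cell-impermeant cyanine dye binding DNA of dead HepG2 cells, measured repeatedly (0–40 h) during compound exposure at 37 C. Cells seeded 600/well with reagent, dosed after 5 h.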

[6] = qHTS RealTime-Glo MT Cell Viability Assay in HepG2 cells - 32 hour (AID 1224877); note: nearly all actives have a fitted effect of over 55% in size; note: potency is the fitted concentration of half-maximal effect
Procedure, shortened: (§5)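 HepG2 cells were seeded at 600 cells/well together with NanoLuc luciferase and a cell-permeant prosubstrate, preincubated 5 h at 37 C/5% CO2, then pin-dosed with compounds in DMSO. Nonlytic luminescence from viable cells was read at each time point.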

[7] = A CellTox Green Cytotoxicity Assay to monitor cytotoxicity in HepG2 cells - 24 hour (AID 1224878); note: nearly all actives have a fitted effect of over 45% in size; note: potency is the fitted concentration of half-maximal effect
Procedure, shortened: as §4

[8] = qHTS RealTime-Glo MT Cell Viability Assay in HEK293 cells - 0 hour (AID 1224880); note: nearly all actives have a fitted effect of over 45% in size; note: potency is the fitted concentration of half-maximal effect
Procedure, shortened: as §3

[9] = A CellTox Green Cytotoxicity Assay to monitor cytotoxicity in HEK293 cells - 32 hour (AID 1224881); note: nearly all actives have a fitted effect of over 40% in size; note: potency is the fitted concentration of half-maximal effect
Procedure, shortened: as §1

[10] = A CellTox Green Cytotoxicity Assay to monitor cytotoxicity in HepG2 cells - 0 hour (AID 1224882); note: nearly all actives have a fitted effect of over 35% in size
Procedure, shortened: as §4

[11] = A CellTox Green Cytotoxicity Assay to monitor cytotoxicity in HepG2 cells - 32 hour (AID 1224883); note: nearly all actives have a fitted effect of over 50% in size; note: potency is the fitted concentration of half-maximal effect
Procedure, shortened: as §4

[12] = A CellTox Green Cytotoxicity Assay to monitor cytotoxicity in HEK293 cells - 8 hour (AID 1224884); note: nearly all actives have a fitted effect of over 35% in size; note: potency is the fitted concentration of half-maximal effect
Procedure, shortened: as §1

[13] = qHTS RealTime-Glo MT Cell Viability Assay in HepG2 cells - 16 hour (AID 1224885); note: nearly all actives have a fitted effect of over 50% in size; note: potency is the fitted concentration of half-maximal effect
Procedure, shortened: as §5

[14] = qHTS RealTime-Glo MT Cell Viability Assay in HEK293 cells - 24 hour (AID 1224886); note: nearly all actives have a fitted effect of over 50% in size; note: potency is the fitted concentration of half-maximal effect
Procedure, shortened: as §2

[15] = qHTS RealTime-Glo MT Cell Viability Assay in HEK293 cells - 8 hour (AID 1224887); note: nearly all actives have a fitted effect of over 50% in size; note: potency is the fitted concentration of half-maximal effect
Procedure, shortened: as §3

[16] = A CellTox Green Cytotoxicity Assay to monitor cytotoxicity in HEK293 cells - 16 hour (AID 1224888); note: nearly all actives have a fitted effect of over 35% in size; note: potency is the fitted concentration of half-maximal effect
Procedure, shortened: as §1

[17] = qHTS RealTime-Glo MT Cell Viability Assay in HepG2 cells - 0 hour (AID 1224889); note: nearly all actives have a fitted effect of over 50% in size; note: potency is the fitted concentration of half-maximal effect
Procedure, shortened: as §5

[18] = A CellTox Green Cytotoxicity Assay to monitor cytotoxicity in HepG2 cells - 8 hour (AID 1224890); note: nearly all actives have a fitted effect of over 45% in size; note: potency is the fitted concentration of half-maximal effect
Procedure, shortened: as §4

[19] = qHTS RealTime-Glo MT Cell Viability Assay in HepG2 cells - 8 hour (AID 1224873); note: nearly all actives have a fitted effect of over 55% in size; note: potency is the fitted concentration of half-maximal effect
Procedure, shortened: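 HepG2 cells mixed with RealTime-Glo MT reagents (NanoLuc plus cell-permeant prosubstrate) were seeded at 600 cells/well, incubated 5 h at 37 C/5% CO2, then pinned with compounds in DMSO; nonlytic luminescence tracked viability during 40 h treatment.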

[20] = A CellTox Green Cytotoxicity Assay to monitor cytotoxicity in HepG2 cells - 40 hour (AID 1224879); note: nearly all actives have a fitted effect of over 40% in size; note: potency is the fitted concentration of half-maximal effect
Procedure, shortened: as §4
% is set by controls: 0 for no effect and ±100 for the full control effect.

Cc1nn(-c2cc(NS(C)(=O)=O)c(Cl)cc2Cl)c(=O)n1C(F)F
inactive: Potency [1] | Potency [2] | max response [3] 1.81% | Potency [4] | Potency [5] | Potency [6] | Potency [7] | Potency [8] | Potency [9] | Potency [10] | Potency [11] | Potency [12] | Potency [13] | Potency [14] | Potency [15] | Potency [16] | Potency [17] | Potency [18]

COc1ccc2c3c1O[C@H]1[C@H](O)CC[C@H]4[C@@H](C2)N(C)CC[C@@]341
inactive: Potency [1] | Potency [2] | Potency [19] | Potency [4] | Potency [5] | Potency [6] | Potency [7] | Potency [10] | Potency [11] | Potency [12] | Potency [13] | Potency [15] | Potency [16] | Potency [17] | Potency [18]

O=[N+]([O-])c1cc(C(F)(F)F)c(Cl)c([N+](=O)[O-])c1Nc1ncc(C(F)(F)F)cc1Cl
active: Potency [1] 24.5 µM | Potency [2] 2.75 µM | Potency [3] 1.55 µM | Potency [4] 38.9 µM | Potency [5] 43.6 µM | Potency [6] 17.4 µM | Potency [7] 12.3 µM | Potency [20] 3.89 µM | Potency [9] 24.5 µM | Potency [11] 4.9 µM | Potency [12] 49 µM | Potency [13] 24.5 µM | Potency [14] 1.74 µM | Potency [15] 5.49 µM | Potency [16] 49 µM
inactive: Potency [8] | Potency [10] | Potency [17] | Potency [18]

CCCCN(CCCC)C(=S)S
inactive: Potency [1] | Potency [2] | Potency [19] | Potency [4] | Potency [5] | Potency [6] | Potency [8] | Potency [9] | Potency [10] | Potency [13] | Potency [14] | Potency [15] | Potency [16] | Potency [17] | Potency [18]

Fc1ccc(C(OCCN2CCN(CCCc3ccccc3)CC2)c2ccc(F)cc2)cc1
inactive: Potency [10] | Potency [17]
active: Potency [1] 21.3 µM | Potency [2] 8.49 µM | Potency [19] 23.9 µM | Potency [4] 23.9 µM | Potency [5] 23.9 µM | Potency [7] 23.9 µM | Potency [20] 23.9 µM | Potency [9] 23.9 µM | Potency [11] 23.9 µM | Potency [12] 21.3 µM | Potency [13] 23.9 µM | Potency [15] 16.9 µM | Potency [16] 21.3 µM

NC1CCC(CC2CCC(N)CC2)CC1 (stereo not drawn)
inactive: Potency [1] | Potency [2] | Potency [19] | Potency [4] | Potency [5] | Potency [7] | Potency [20] | Potency [9] | Potency [10] | Potency [11] | Potency [12] | Potency [13] | Potency [15] | Potency [16] | Potency [17] | Potency [18]

CCCN
inactive: Potency [1] | Potency [2] | max response [3] -0.242% | Potency [4] | Potency [5] | Potency [6] | Potency [7] | Potency [20] | Potency [8] | Potency [9] | Potency [10] | Potency [11] | Potency [12] | Potency [13] | Potency [14] | Potency [15] | Potency [16] | Potency [17]

COC(=O)/C=C(\C)OP(=O)(OC)OC
inactive: Potency [1] | Potency [2] | max response [3] -4% | Potency [4] | Potency [5] | Potency [6] | Potency [7] | Potency [20] | Potency [8] | Potency [9] | Potency [10] | Potency [11] | Potency [12] | Potency [13] | Potency [14] | Potency [15] | Potency [16] | Potency [17] | Potency [18]

CC(Cc1ccc2c(c1)OCO2)NO (stereo not drawn)
inactive: Potency [1] | Potency [2] | Potency [19] | Potency [4] | Potency [5] | Potency [7] | Potency [8] | Potency [9] | Potency [10] | Potency [11] | Potency [12] | Potency [13] | Potency [14] | Potency [15] | Potency [16] | Potency [17]

O=S1OCC2C(CO1)C1(Cl)C(Cl)=C(Cl)C2(Cl)C1(Cl)Cl (stereo not drawn)
active: Potency [1] 49 µM and 54.9 µM | Potency [2] 19.5 µM and 38.9 µM | Potency [19] 48.9 µM | Potency [4] 55 µM and 54.9 µM | Potency [5] 48.9 µM | Potency [7] 48.9 µM | Potency [9] 49 µM and 54.9 µM | Potency [11] 54.9 µM | Potency [13] 48.9 µM | Potency [14] 21.9 µM and 38.9 µM | Potency [15] 43.6 µM | Potency [18] 54.9 µM
inactive: Potency [8] | Potency [10] | Potency [17]

Clc1cc(Cl)c(-c2cc(Cl)c(Cl)cc2Cl)cc1Cl
inactive: Potency [1] | Potency [2] | max response [3] 1.25% | Potency [4] | Potency [5] | Potency [6] | Potency [7] | Potency [20] | Potency [8] | Potency [9] | Potency [10] | Potency [11] | Potency [12] | Potency [13] | Potency [14] | Potency [15] | Potency [16] | Potency [17] | Potency [18]

CC[C@]1(O)CC[C@H]2[C@@H]3CCC4=CCCC[C@@H]4[C@H]3CC[C@@]21C
inactive: Potency [1] | Potency [2] | Potency [19] | Potency [4] | Potency [5] | Potency [6] | Potency [7] | Potency [8] | Potency [9] | Potency [10] | Potency [12] | Potency [13] | Potency [15] | Potency [16] | Potency [17]

N#Cc1sc2c(=O)c3ccccc3c(=O)c=2sc1C#N
active: Potency [1] 15.5 µM | Potency [2] 11 µM | Potency [19] 9.77 µM | Potency [4] 21.9 µM | Potency [5] 17.4 µM | Potency [6] 11 µM | Potency [7] 12.3 µM | Potency [8] 7.76 µM | Potency [9] 13.8 µM | Potency [11] 13.8 µM | Potency [13] 9.77 µM | Potency [14] 15.5 µM | Potency [15] 6.92 µM | Potency [16] 43.6 µM | Potency [17] 21.9 µM | Potency [18] 54.9 µM
inactive: Potency [10] | Potency [12]
